Screening results deposited in PubChem by Center for Chemical Genomics, University of Michigan.
CDC25B CDK2 inh: primary biochemical HTRF screen for blockers of M-phase inducer phosphatase 2 binding to CDK2/cyclin A; P30305+P24941; HTRF CDC25B-CDK2/CyclinA binding, anti-His/anti-Flag; hits give high values; z-score (no concentration beside the values); 94,000 compounds, 0.72% hits; in the data active = z-score above about 3.2
HIV TAR-Tat: TAR RNA-Tat peptide displacers, HIV-1, primary screen, biochemical, FRET, FAM/TAMRA-labeled Tat | HIV-1 TAR RNA, Tat peptide displacement FRET; hits give high values | z-score (concentration not given with the values) | 100,000 compounds, 0.6% hits; active = z-score of 3 or more in at least 2 runs
A number is an active result. An excerpt weighted towards active compounds, which were near 0.9% of everything screened.

Results for O=C(CN1c2ccccc2NC2=C(C(=O)CCC2)C1c1ccco1)Nc1ccccc1 (stereo not given) ?
HIV TAR-Tat: inactive

What do the screens show for `CC(C)(C)c1nc2scc(-c3ccccc3)c2c(=O)o1`?
CDC25B CDK2 inh: 5.9; HIV TAR-Tat: inactive

Results for Cc1ccc2c(c1)N(CCO)/C(=C/c1sc3ccccc3[n+]1C)S2 ?
CDC25B CDK2 inh: inactive; HIV TAR-Tat: inactive

What do the screens show for `CN(C)CCNc1oc(-c2ccc(S(=O)(=O)N3CCc4ccccc4C3)cc2)nc1C#N`?
CDC25B CDK2 inh: inactive; HIV TAR-Tat: inactive

What do the screens show for `NCCc1ccc(O)c(O)c1`?
CDC25B CDK2 inh: inactive; HIV TAR-Tat: 24.6

What do the screens show for `COc1cc(/C=C/C(=O)CC(=O)/C=C/c2ccc(O)c(OC)c2)ccc1O`?
HIV TAR-Tat: 15.1

How did COc1ccc(N2CSC3=C(C#N)C(c4cccs4)CC(=O)N3C2)cc1 (stereo not given) do in these assays?
CDC25B CDK2 inh: inactive; HIV TAR-Tat: inactive

Results for CCOc1ccc(S(=O)(=O)Nc2ccc3c(c2)N(S(=O)(=O)c2ccccc2)CCC3)cc1 ?
HIV TAR-Tat: inactive

Results for O=C1Cc2cc(S(=O)(=O)NCc3ccccc3)ccc2N1 ?
HIV TAR-Tat: inactive

Results for Cc1sc2c(c1C)CSC(C(=O)N1CCN(c3ncccn3)CC1)=C2 ?
HIV TAR-Tat: inactive

What do the screens show for `O=C1CN(Cc2ccccc2F)S(=O)(=O)c2ccccc2N1Cc1ccccc1`?
HIV TAR-Tat: 9.4

Results for Cc1c(OC(C)C(=O)O)ccc2c3c(c(=O)oc12)CCCC3 (stereo not given) ?
CDC25B CDK2 inh: inactive

How did CC(=O)Nc1nc(C)c(-c2csc(Nc3ccc(Cl)cc3)n2)s1 do in these assays?
CDC25B CDK2 inh: inactive; HIV TAR-Tat: inactive

How did Nc1cccc(NC(=O)c2cccs2)c1 do in these assays?
CDC25B CDK2 inh: inactive

How did N.N.N.N.N.N.N.N.N.N.N.N.N.N.O.O.[Cl-].[Cl-].[Cl-].[Cl-].[Cl-].[Cl-].[Ru+4].[Ru+5].[Ru+5] do in these assays?
CDC25B CDK2 inh: 4.16

What do the screens show for `N#CC1=C2SCN(CCc3ccccc3)CN2C(=O)CC1c1cccs1` (stereo not given)?
CDC25B CDK2 inh: 3.7; HIV TAR-Tat: inactive

What do the screens show for `O=C1COCC(=O)N1c1ccc(I)cc1`?
CDC25B CDK2 inh: inactive

How did COCCN1CCn2c(nc3cc(NC(=O)NC4CCCCC4)ccc32)C1 do in these assays?
CDC25B CDK2 inh: 7; HIV TAR-Tat: inactive

How did O=C1c2cc([N+](=O)[O-])ccc2-c2ccc([N+](=O)[O-])cc21 do in these assays?
CDC25B CDK2 inh: inactive

Results for CC(C)c1ccc(C2CC(=O)N3CN(Cc4ccccc4)CSC3=C2C#N)cc1 (stereo not given) ?
CDC25B CDK2 inh: 5; HIV TAR-Tat: inactive

Results for Cc1ccc2c(c1)S/C(=C\c1sc3ccccc3[n+]1C)N2CCO ?
CDC25B CDK2 inh: inactive; HIV TAR-Tat: 7.9

How did CCOc1cc(C2Nc3cccc4cccc(c34)N2)ccc1O do in these assays?
CDC25B CDK2 inh: inactive; HIV TAR-Tat: 8

What do the screens show for `COc1ccc(OC)c(C2/C(=C(\O)c3ccccc3)C(=O)C(=O)N2c2cccnc2)c1` (stereo not given)?
CDC25B CDK2 inh: inactive; HIV TAR-Tat: inactive

How did Cc1ccc(-c2n[nH]c3c2cnc2cc4c(cc23)OCCO4)cc1 do in these assays?
HIV TAR-Tat: inactive

Results for N#CC1=C2SCN(Cc3ccccc3)CN2C(=O)CC1c1cccc(Br)c1 (stereo not given) ?
CDC25B CDK2 inh: inactive; HIV TAR-Tat: inactive

How did COc1ccc(CN2CSC3=C(C#N)C(c4ccc(Cl)cc4)CC(=O)N3C2)cc1 (stereo not given) do in these assays?
CDC25B CDK2 inh: 3.76; HIV TAR-Tat: inactive

What do the screens show for `COc1cc(OC)cc(C(=O)Nc2sc3c(c2C(N)=O)CCCC3)c1`?
CDC25B CDK2 inh: inactive

What do the screens show for `COc1ccc(Oc2ccc([N+](=O)[O-])c3nonc23)cc1`?
CDC25B CDK2 inh: 11.6

Results for CNc1nc(N)c([N+](=O)[O-])c(Nc2ccc(C)cc2)n1 ?
HIV TAR-Tat: inactive

What do the screens show for `CC1CN(Cc2c(O)ccc3c(=O)c(-c4ccccc4)c(C(F)(F)F)oc23)CC(C)O1` (stereo not given)?
CDC25B CDK2 inh: inactive; HIV TAR-Tat: inactive

What do the screens show for `CSc1nccc(-c2sc(-c3ccc(Cl)cc3)nc2C)n1`?
CDC25B CDK2 inh: inactive

Results for COc1cccc(Nc2cc(N3CCN(C)CC3)c3noc4c3c2C(=O)c2ccccc2-4)c1 ?
CDC25B CDK2 inh: 11; HIV TAR-Tat: inactive

Results for Cn1c(=O)c2c(ncn2Cc2cccc(C(F)(F)F)c2)n(C)c1=O ?
CDC25B CDK2 inh: inactive

How did O=C(c1cccs1)N1CCCN(S(=O)(=O)c2cccc(Cl)c2Cl)CC1 do in these assays?
CDC25B CDK2 inh: inactive

What do the screens show for `O=C(Cn1c(=O)c2ccccc2n2c(=S)sc(-c3cccc(Cl)c3)c12)NCC1CCCO1` (stereo not given)?
CDC25B CDK2 inh: inactive; HIV TAR-Tat: inactive

How did c1cc(CN2CCN(Cc3ccncc3)CC2)ccn1 do in these assays?
CDC25B CDK2 inh: inactive; HIV TAR-Tat: inactive

What do the screens show for `CSc1cccc(NC(=O)CSc2nc(-c3ccc4c(c3)OCO4)nc3cc(=O)[nH]n23)c1`?
HIV TAR-Tat: 21.9

Results for O=C1c2ccccc2NC(c2ccc3c(c2)OCO3)N1Cc1ccccc1 (stereo not given) ?
CDC25B CDK2 inh: inactive; HIV TAR-Tat: inactive

Results for COc1ccc(OC)c(C2/C(=C(/O)c3ccc(C)cc3)C(=O)C(=O)N2c2cccnc2)c1 (stereo not given) ?
CDC25B CDK2 inh: 6; HIV TAR-Tat: inactive

Results for O=C1c2ccccc2-c2onc3c(N4CCOCC4)cc(Nc4ccc5c(c4)OCCO5)c1c23 ?
CDC25B CDK2 inh: inactive; HIV TAR-Tat: inactive

Results for CC1CCCC(NC(=O)c2ccc3c(SCC(=O)O)c4c(nc3c2)CCC4)C1C (stereo not given) ?
CDC25B CDK2 inh: inactive; HIV TAR-Tat: inactive

Results for Cc1nnc2c(Nc3ccc(O)cc3)nc3ccccc3n12 ?
CDC25B CDK2 inh: inactive; HIV TAR-Tat: 7.22

Results for CCOc1nc(-c2ccc(C)cc2)ccc1-c1noc(-c2cccnc2)n1 ?
CDC25B CDK2 inh: inactive; HIV TAR-Tat: inactive

Results for COc1ccc(/C=C/C(=O)CC(=O)/C=C/c2cccc(O)c2OC)cc1O ?
HIV TAR-Tat: 16.4

Results for COCCNC(=O)C1(C)Cn2cnc(C(=O)OC)c2C(=O)N1C1CC1 (stereo not given) ?
HIV TAR-Tat: inactive

What do the screens show for `CCOC(=O)c1c(C)oc2cc(Br)c(OC(=O)C(C)C)cc12`?
CDC25B CDK2 inh: inactive

Results for CC(C)c1nn2c(=O)cc(COC(=O)c3ccccc3)nc2s1 ?
HIV TAR-Tat: inactive

How did O=C(OCCOc1ccc(Cl)cc1Cl)c1ccccc1Cl do in these assays?
CDC25B CDK2 inh: inactive

Results for CCOC(=O)c1cn2c3c(ccc(Cl)c3c1=O)OC(C)C2 (stereo not given) ?
HIV TAR-Tat: 17.5

What do the screens show for `COc1ccc(-c2cc(=O)[nH]c(=S)s2)cc1`?
CDC25B CDK2 inh: inactive; HIV TAR-Tat: inactive

What do the screens show for `COc1ccc(C2CC(=O)N3CN(CCC(C)C)CSC3=C2C#N)cc1` (stereo not given)?
CDC25B CDK2 inh: inactive; HIV TAR-Tat: inactive

What do the screens show for `CCNC(=O)c1cn2c3c(ccc(Cl)c3c1=O)OC(C)C2` (stereo not given)?
HIV TAR-Tat: inactive
